Source: PubChem BioAssay
Hits are enriched below; roughly 5.7% of the tested compounds scored in any of these assays.
Giardia kill = kills Giardia lamblia | Giardia lamblia trophozoite viability | activity change, % at 7.66 µM, hits read low | hit rate 0.15% among 340,000 | AID 540267; in the data active = activity change below about -80%; inconclusive = between about -30% and that limit;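 also: parasites exposed to compound for two days anaerobically before the ATP read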
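Luminescent ATP signal served as the viability read-out, measured 15-30 min after adding ATP detection reagent to trophozoites that had been incubated with compounds for 48 hrs at 37 deg C anaerobically at 100 cells/well.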
KB-3-1 tox = KB-3-1 parental cell cytotoxicity; KB-3-1 viability, CellTiter-Glo ATP luminescence, 72 h; Potency, µM (highest dose often 46.1 µM), most hits filed as cytotoxic; AID 1347075; hit rate 1.4% among 400,000; also: potency is read from the fitted curve at half-maximal effect; nearly all actives have a fitted effect of over 60% in size
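Viability of parental KB-3-1 cells, measured by CellTiter-Glo luminescence, followed a 72 h incubation at 37 °C with pinned compounds in phenol-red-free DMEM containing 10% FBS.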
Nrf2 inh = blocks Nrf2 signaling | A549 ARE-Fluc reporter, luciferase luminescence, 18-24 h | Potency, µM (doses to about 46 µM), for inactives: at the highest dose activity change, negative = inhibition, most hits filed as inhibitors | hit rate 2.1% among 360,000 | AID 504444; also: potency is read from the fitted curve at half-maximal effect; nearly all actives have a fitted effect of over 60% in size
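A549 ARE_Fluc cells (5000/well, 5% FBS OPTI-MEM) pre-incubated 2 h, then treated with compounds 18-24 h at 37C/5% CO2 in concentration-response. CellTiter-Fluor viability read first; BugLite luciferase luminescence after 15 min at room temperature gives Nrf2 activity.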
A549 tox = A549 cytotoxicity, counter-screen for Nrf2 inhibitors | A549 ARE-Fluc cells, CellTiter-Fluor viability, 18-24 h | Potency, µM (titrated, usually from 46 µM), inactives show at the highest dose activity change, negative = cytotoxicity, usual class: inhibitors | hit rate 0.16% among 390,000 | AID 504648; also: potency is read from the fitted curve at half-maximal effect
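A549 ARE-Fluc cells in 5% FBS OPTI-MEM, 5000 cells/well, rested 2 h then exposed to compounds in concentration-response for 18-24 h at 37 °C. Viability by CellTiter-Fluor fluorescence (Ex 405/Em 525) after 30 min; luciferase luminescence (BugLite, 15 min, RT) read afterwards.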
KB-V1 cytotox = kills drug-selected multidrug resistant KB-V1 cells; KB-V1 MDR cells viability, CellTiter-Glo, 72 h; Potency, µM (titrated, usually from 46.1 µM), usual class: cytotoxic; AID 1347076; hit rate 3.4% among 400,000; also: potency is read from the fitted curve at half-maximal effect; nearly all actives have a fitted effect of over 60% in size
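Readout: CellTiter-Glo luminescence, 10 min after addition. Cells: KB-V1 MDR subline, 72 h at 37 degrees C with compound. Analysis: corrected, normalized data fitted to concentration-effect curves.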
PI4K2A inh = PI4K2A (human) kinase inhibition; Q9BTU6; purified PI4K2A, ADP-Glo luminescence, 1 h; active compounds read low; activity change, negative = inhibition, % at 76.9 µM; hit rate 0.13% among 420,000; AID 1346378; in the data active = activity change below about -50%; inconclusive = mostly about -30% to -49%;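 also: -100% = wells without enzyme as full effect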
Target sequence (Q9BTU6 whole entry, looked up): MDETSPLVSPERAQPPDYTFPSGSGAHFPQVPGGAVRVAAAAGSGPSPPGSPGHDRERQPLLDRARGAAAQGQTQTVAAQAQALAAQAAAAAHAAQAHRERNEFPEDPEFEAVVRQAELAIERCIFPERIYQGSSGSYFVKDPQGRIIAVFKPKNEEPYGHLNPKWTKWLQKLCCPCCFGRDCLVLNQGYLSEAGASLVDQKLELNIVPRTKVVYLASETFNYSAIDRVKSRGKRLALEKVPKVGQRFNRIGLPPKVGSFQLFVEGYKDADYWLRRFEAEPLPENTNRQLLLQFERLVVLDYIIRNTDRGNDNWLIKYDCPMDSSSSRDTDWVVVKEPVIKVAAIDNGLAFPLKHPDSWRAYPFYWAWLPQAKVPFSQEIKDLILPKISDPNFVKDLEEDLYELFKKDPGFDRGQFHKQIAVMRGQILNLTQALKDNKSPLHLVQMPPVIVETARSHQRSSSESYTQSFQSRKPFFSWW
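Compounds are screened against recombinant PI4K2A using PI as substrate and ATP, the latter dispensed at 300 microM. Reactions run one hour at ambient temperature before ADP-Glo detection; full inhibition defined by wells lacking enzyme.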
Active calls of the source: *; i = inactive; u = inconclusive; x = not tested or not shown; [ ] = dose if it differs, or a comment. Unless noted, calls follow the shape of the dose curve; as a rule, active = well fitted curve in the direction sought with a large enough effect; inconclusive = small, poorly fitted or top-dose-only effect, or another doubt; inactive = no such curve, though single readings can be large; an effect the other way counts as inactive or inconclusive. Unless noted, % is scaled to controls: 0 for no effect and ±100 for the full control effect.

SMILES	Giardia kill	KB-3-1 tox	Nrf2 inh	A549 tox	KB-V1 cytotox	PI4K2A inh
O=C(OCc1cn(Cc2ccc(F)c(F)c2)nn1)N1CCCC1	x	x	x	x	x	1.3
CCCCNC(=O)NS(=O)(=O)c1ccc(NC(=O)CSc2nnc(-c3ccc(Cl)cc3)n2N)cc1	x	x	x	x	x	-1.5
CCN(CC)c1ccc(/C=N/NC(=O)CNC(=O)C2COc3ccccc3O2)c(O)c1 (stereo not given)	-3.5	u	23.1µM*	-14.2%	u	-1.9
COc1ccccc1N1CCN(C(=O)c2cc3c(C)nn(-c4ccccc4)c3s2)CC1	x	x	x	x	x	3.4
COc1cc(NCc2ccccc2O)c2ncccc2c1	-8.6	i	5.7%	0.0%	i	-6.9
COCCC(=O)N1CCC(Oc2ccc(C(=O)NC3Cc4ccccc4C3)cc2)CC1	-27.9	i	u	0.6%	4.11µM*	7.9
CCOc1c(OC)cccc1C1CC(=O)Nc2cc3c(cc21)OCCO3 (stereo not given)	12.6	u	7.2%	-1.1%	i	-3.8
CCCCCCCCCCCCCCCCCCN(C)C	x	x	x	x	x	0.5
O/N=C(/C[n+]1ccsc1)c1ccc(I)cc1	x	i	x	x	i	x
O=C(Nc1nc2ccc(F)cc2s1)c1cccc(S(=O)(=O)N2CCc3ccccc32)c1	2.5	u	-24.9%	-3.1%	2.91µM*	2.9
COc1ccccc1N1CCN(C(=O)CSc2nc3ccccc3o2)CC1	-6.9	i	-15.3%	0.8%	20.6µM*	0.0
COc1cc(OC)cc(-c2cc3nc(C)c(CCC(=O)NCCc4cccc(C)c4)c(C)n3n2)c1	x	i	10.3µM*	-5.9%	i	-3.4
COC(=O)C1=C[C@@H](C(=O)OC)C2C3=C(C(=O)[C@@]2(C)NC(=O)c2ccccc2)[C@H](C)[C@@H]2C(=O)N(C)C(=O)[C@@H]2[C@@H]3C1 (stereo not given in full)	-3.6	x	22.4%	2.2%	x	x
O=C(c1csc2c1CCCC2)N1CCN(c2ncccn2)CC1	-9.0	i	-20.9%	-0.8%	16.4µM*	-0.2
CC1(C(=O)NCc2ccccc2Br)CCN1Cc1ccc(-c2ccccn2)cc1 (stereo not given)	x	u	x	x	13µM*	0.3
COc1cc2c(cc1OC)CN(C(=O)/C=C/c1cccs1)CC2	6.0	3.66µM*	-21.6%	-11.6%	u	3.2
COc1ccc(-c2cc(C(F)F)n3ncc(C(=O)NCC4CCCO4)c3n2)cc1 (stereo not given)	-8.4	i	0.9%	10.3%	i	-3.1
CC(C)CCNC(=O)CSc1nc2ccccc2c(=O)[nH]1	-1.3	i	x	-5.6%	16.4µM*	3.4
O=S1(=O)N=C(Oc2ccccc2Cl)c2ccccc21	x	x	7.6%[65.3 µM]	0.2%[65.3 µM]	x	x
Cc1ccc(-c2c(C)n3c4c(=O)n(C)c(=O)n(C)c4nc3n2CCCO)cc1	x	u	18.4µM*	-13.3%	6.51µM*	-5.3
Cc1ccc(NC(=O)Cn2ccn(-c3ccccc3)c(=O)c2=O)cc1	x	x	-6.9%	-20.7%	x	-10.8
Cc1cc(OCCOCC[N+](C)(C)Cc2ccccc2)ccc1C(C)(C)CC(C)(C)C	x	x	x	x	x	-1.8
O=C(CSc1cn(CCNC(=O)c2cccc(C(F)(F)F)c2)c2ccccc12)Nc1ccc2c(c1)OCCO2	x	u	16.4µM*	u	i	-2.9
N#Cc1ccc(-c2ccc(OCC(=O)Nc3cccnc3)cc2)cc1	-19.4	x	7.31µM*	-12.8%	x	-5.3
COc1ccc(-c2cc(C(=O)Nc3ccc(O)cc3)c3ccccc3n2)cc1OC	-11.4	i	u	-3.1%	i	-7.2
CCOc1ccccc1NC(=O)c1ccccc1N(C)S(=O)(=O)c1ccc(C)cc1	-0.9	u	-11.9%	-9.0%	11.6µM*	-2.4
Cc1cccc(C)c1NC(=O)C1CCCN1S(=O)(=O)c1cccc2cccnc12 (stereo not given)	x	x	x	x	x	0.0
COC(=O)c1cc(-c2cccc(OC(F)(F)F)c2)c(=O)n2c1CCC2	x	x	x	x	x	-2.7
